Results as given in PubChem BioAssay (EPA / NIEHS).
Records with an inconclusive call do not appear. Calls of active or inactive are those of the source. How the source made its calls: active means hit-call score of the fitted dose curve at least 0.9, where 1 is the maximum; inconclusive means response in the unintended direction; inactive means score below 0.9.

Test system: not listed separately
Experiment: TOX21_p53_BLA_p4_viability: Viability Assessment in the Tox21 HCT-116 p53 Agonism Beta-lactamase Assay, Phase 4 (AID 2283597);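 further: hits lower the luminescence signal meaning cytotoxicity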
Method in brief: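 Cells plated, 5 h pre-incubation; DMSO compounds pinned (217-fold dilution); 16 h, 37C/5% CO2; CCF4-AM 2 h RT; CellTiter-Glo 30 min RT; luminescence read.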

Row | SMILES | outcome | AC50
1 | ClC(Cl)(Cl)Cl | inactive | 
2 | ClC(Br)Br | inactive | 
3 | O=NN1CCN(N=O)CC1 | inactive | 
4 | CCCCN=C=O | inactive | 
5 | CCCCCCCCCCCCCCCCCCn1cc[n+](C)c1 | inactive | 
6 | COc1cc(N)c(Cl)cc1C(=O)NC1CN2CCC1CC2 (centres undefined) | inactive | 
7 | O=NN1CCNCC1 | inactive | 
8 | O=C/C=C/c1ccco1 | inactive | 
9 | COc1ccc2c(c1OC)CN1CCc3cc4c(cc3C1C2)OCO4 (centres undefined) | inactive | 
10 | COC(=O)[C@]12CCC(C)(C)C[C@H]1[C@H]1C(=O)C=C3[C@@]4(C)C=C(C#N)C(=O)C(C)(C)[C@@H]4CC[C@@]3(C)[C@]1(C)CC2 |  | 1.99 µM (active)
11 | C[C@]12CCC(=O)C[C@@H]1CC[C@@H]1[C@@H]2CC[C@@]2(C)[C@H]1CC[C@]2(C)O | inactive | 

Target: Cellular tumor antigen p53 (Homo sapiens) (UniProt P04637)
Experiment: TOX21_p53_BLA_p5_ratio: Tox21 HCT-116 p53 Agonism Beta-lactamase Assay, Ratio, Phase 5 (AID 2283599)
Method in brief: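 HCT-116 p53-bla cells (4000/well) plated 5 h, dosed with compound (217-fold DMSO dilution) for 16 h at 37 C; CCF4-AM substrate 2 h at room temperature. Activity is the 460/530 nm emission ratio (405 nm excitation), fitted in gain-of-signal direction versus DMSO.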

Cellular tumor antigen p53 (Homo sapiens), sequence (P04637 whole entry, looked up): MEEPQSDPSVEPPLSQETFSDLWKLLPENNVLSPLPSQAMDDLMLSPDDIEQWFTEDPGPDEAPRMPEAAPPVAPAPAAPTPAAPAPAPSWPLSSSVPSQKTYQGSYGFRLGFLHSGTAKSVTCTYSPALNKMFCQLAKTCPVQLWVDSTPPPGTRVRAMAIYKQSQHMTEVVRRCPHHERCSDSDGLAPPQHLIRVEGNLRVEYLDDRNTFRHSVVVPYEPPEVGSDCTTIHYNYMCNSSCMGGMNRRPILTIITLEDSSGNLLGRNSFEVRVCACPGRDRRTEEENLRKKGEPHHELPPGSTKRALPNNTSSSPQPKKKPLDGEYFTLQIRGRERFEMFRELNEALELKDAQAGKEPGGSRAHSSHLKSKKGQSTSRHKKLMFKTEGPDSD

Row | SMILES | outcome | AC50
12 | [O]=[Cd] | inactive | 
13 | F/C(COc1ccc2c(c1)[nH]c1ccccc12)=C1/CN2CCC1CC2 | inactive | 
14 | CCOP(=S)(OCC)Oc1cnc2ccccc2n1 | inactive | 
15 | O=C(Nc1ccccc1)N(Cc1ccc(Cl)cc1)C1CCCC1 | inactive | 
16 | C=CC1CC=CCC1 (centres undefined) | inactive | 
17 | O=C(O)C(Cl)Br (centres undefined) | inactive | 
18 | [H+].[H+].[Hg+2].[O-]B([O-])[O-].[c-]1ccccc1 |  | 5.39 µM (active)
19 | O=C(O)CC(Cl)C(=O)O (centres undefined) | inactive | 
20 | CCNC1(c2cccs2)CCCCC1=O (centres undefined) | inactive | 
21 | NC1(c2ccccc2)CCCCC1 | inactive | 
22 | C[C@@H](CO)NC(=O)[C@@H]1C=C2c3cccc4[nH]cc(c34)C[C@H]2N(C)C1 | inactive | 
23 | NCC(O)c1cccc(O)c1 (centres undefined) | inactive | 
24 | CC[N+](C)(CC)CCOC(=O)C(O)(c1ccccc1)c1ccccc1 | inactive | 
